“And” between values parts separate entries of the source, which are not always exact repeats. Equal values may be shown once. About 83,000 compounds went through this panel and 20% of them were active in at least one assay; those are over-represented in the sample as a whole.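 In brief: 96-well plates, 48 h treatment, single concentration, percent growth endpoint.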 The source made the active and inactive calls. Rule for the calls: active = growth percent below 10; inactive = the rest.
Tested on: MDA-MB-468 breast
Test: NCI-60 one-dose screen, 48 h (100 = growth as untreated, 0 = no growth, -100 = all killed)
Details: 10 µM unless noted

**Q.** For `NC(=O)OCC(CO)(c1ccccc1)c1ccccc1`, which growth is on record?
**A.** 93.8% (inactive)

**Q.** `Cc1cc(C)nc(C)c1.[Cl][Hg][Cl]` was tested. Which growth did it give?
**A.** 113% (inactive)

**Q.** Which growth does the source give for `CC/C(=C(\c1ccc(OCCN2CCOCC2)cc1)c1ccc(OC(=O)Cc2ccccc2)cc1)c1ccc(Cl)cc1` here?
**A.** 104% (inactive)

**Q.** Which growth does the source give for `CC1COC(=O)C1` (stereo not drawn) here?
**A.** 106% (inactive)

**Q.** How did the growth turn out when `COc1ccc(/C=C\c2cc(OC)c(OC)c(OC)c2)cc1OCC(=O)Nc1nc2ccc(OC(F)(F)F)cc2s1` was run?
**A.** -22.1% (active)

**Q.** For `O=[N+]([O-])c1cc([N+](=O)[O-])c(Nn2c3ccccc3c3ccccc32)c([N+](=O)[O-])c1`, which growth is on record?
**A.** -8.42% (active)

**Q.** Which growth does the source give for `C/C(=N/OC(=O)N(C)C)c1ccc(Cl)c(Cl)c1` here?
**A.** 120% (inactive)

**Q.** With `CCCCCCCCCC(=O)N[C@@](C)(CC)C(=O)N1CCC[C@H]1C(=O)N[C@@H](CC(C)C)C(=O)N[C@@](C)(CC)C(=O)N[C@@H](CCC(N)=O)C(=O)N[C@H](CCC(N)=O)C(=O)NC(C)(C)C(=O)NC(C)(C)C(=O)N[C@@H](CCC(N)=O)C(=O)N[C@H](CC(C)C)C(=O)N[C@H](CO)CC(C)C` as the compound, how does the growth read?
**A.** -94.7% (active) and -92.4% (active)

**Q.** How did the growth turn out when `CC1=C2C(=C[C@@](C)(COC(=O)c3ccc(S(=O)(=O)F)cc3)[C@@H]2OC(=O)c2ccc(S(=O)(=O)F)cc2)C(=O)[C@](C)(O)C12CC2` was run?
**A.** -76.8% (active)

**Q.** How did the growth turn out when `O=[As](O)(O)c1ccccc1[As](=O)(O)O` was run?
**A.** 99.7% (inactive)

**Q.** How did the growth turn out when `CN(C)C(=O)Oc1ccccc1` was run?
**A.** 113% (inactive)

**Q.** Which growth does the source give for `Oc1cc[c]([Hg][Cl])cc1` here?
**A.** 93.6% (inactive)

**Q.** Which growth does the source give for `C[C@]12CC[C@H]3[C@@H](CC=C4c5nc(N)sc5CC[C@@]43C)[C@@H]1CC[C@@H]2O` here?
**A.** 91.2% (inactive)

**Q.** `CNC(=O)Oc1ccccc1-c1ccccc1` was tested. Which growth did it give?
**A.** 113% (inactive)

**Q.** With `COC(=O)[C@@H](C)C[C@H](Cc1ccccc1)NC(=O)c1csc([C@@H](C[C@H](C(C)C)N(C)C(=O)[C@@H](NC(=O)[C@H]2CCCCN2C)c2ccc(F)cc2)OC(C)=O)n1` as the compound, how does the growth read?
**A.** 2.95% (active)

**Q.** `C[C@@]12CCCc3coc(c31)C(=O)c1cc3c(cc12)C(=O)C1=C(NCCS1(=O)=O)C3=O` was tested. Which growth did it give?
**A.** -65.6% (active)

**Q.** `COc1ccc(C(=O)c2sc3nc4c(cc3c2N)N2CCC4CC2)cc1OC` was tested. Which growth did it give?
**A.** 72.2% (inactive)

**Q.** With `CCCC(C)C1(CC)C(=O)NC(=O)N(C)C1=O` (stereo not drawn) as the compound, how does the growth read?
**A.** 94.2% (inactive)

**Q.** Which growth does the source give for `CCOC(=O)[C@@H](C)C[C@H](Cc1ccccc1)NC(=O)c1csc([C@@H](C[C@H](C(C)C)N(C)C(=O)[C@H](CCC(C)C)NC(=O)[C@H]2CCCCN2C)OC(C)=O)n1` here?
**A.** 5.73% (active)

**Q.** For `O[C@H](CN1CC1)[C@@H](O)CN1CC1`, which growth is on record?
**A.** 9.35% (active)

**Q.** Which growth does the source give for `CCOP(=O)(OCC)/C(C#N)=C/c1ccc(Br)cc1` here?
**A.** 101% (inactive)

**Q.** `O=C(Nc1ccc([As]=[As]c2ccc(NC(=O)c3ccccc3)cc2)cc1)c1ccccc1` (stereo not drawn) was tested. Which growth did it give?
**A.** -74.8% (active)

**Q.** For `CC[C@H](C)[C@H](NC(=O)C12C3C4C1C1C2C3C41NC(C)=O)C(=O)N(C)[C@H](C[C@@H](OC(C)=O)c1nc(C(=O)N[C@@H](Cc2ccccc2)C[C@H](C)C(=O)OC)cs1)C(C)C` (stereo partly drawn), which growth is on record?
**A.** 11.5% (inactive)

**Q.** How did the growth turn out when `Cc1c2ccncc2c(C)c2c1[nH]c1ccccc12` was run?
**A.** -54.9% (active)

**Q.** Which growth does the source give for `C[C@@H]1O[C@@H](O[C@H]2C[C@@H](O)[C@]3(CO)C4C(CC[C@]3(O)C2)[C@@]2(O)CC[C@H](C3=CC(=O)OC3)[C@@]2(C)C[C@H]4O)[C@H](O)[C@H](O)[C@H]1O` (stereo partly drawn) here?
**A.** -68.2% (active)

**Q.** `COc1ccccc1/C=C(/C)[N+](=O)[O-]` was tested. Which growth did it give?
**A.** 14.4% (inactive) and 103% (inactive)

**Q.** With `N#C[S-].[Au+].c1ccc(CN2[CH-]N(Cc3ccccc3)C(c3ccccc3)=C2c2ccccc2)cc1` as the compound, how does the growth read?
**A.** -3.8% (active)

**Q.** For `CC(C)(O)/C=C/C(=O)[C@](C)(O)[C@H]1[C@H](O)C[C@@]2(C)[C@H]3CC=C4[C@@H](C[C@H](O)C(=O)C4(C)C)[C@]3(C)C(=O)C[C@]12C`, which growth is on record?
**A.** -23.4% (active)

**Q.** With `COc1ccc(/C=C(/C)[N+](=O)[O-])cc1OC` as the compound, how does the growth read?
**A.** -87.6% (active) and -87% (active)

**Q.** With `COc1cc([N+](=O)[O-])c2nc(C)ccc2c1[N+](=O)[O-]` as the compound, how does the growth read?
**A.** -9.11% (active)

**Q.** How did the growth turn out when `CNC(=O)O/N=C(/C)c1ccc(Cl)cc1` was run?
**A.** 105% (inactive)

**Q.** With `Clc1ccc2nnnn2n1` as the compound, how does the growth read?
**A.** 35.6% (inactive)

**Q.** Which growth does the source give for `CC(CC(C#N)(c1ccccc1)c1ccccc1)N1CCOCC1` (stereo not drawn) here?
**A.** 107% (inactive)
